Screens from PubChem BioAssay.
RTF Ca sens inh = cardiac RTF calcium sensitivity inhibitors, primary screen, biochemical, IANBD-TnC fluorescence, EC70 calcium; IANBD-labeled cardiac RTF, Ca2+ fluorescence; inhibition, % at 7.15 µM; actives 0.12% (n = 340,000); AID 493244, 2011;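 active = inhibition above the mean inhibition of all tested compounds plus 3 SD, cut at about 17% in these data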;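 also: assay run at fixed EC70 calcium of 1.6 mM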
LANA DNA inh = inhibitors of KSHV C-LANA binding to DNA, primary screen, biochemical, fluorescence polarization, FAM-LBS DNA, MBP-C-LANA, single point. Kaposi's sarcoma herpesvirus LANA C-terminal domain (residues 932-1162) DNA binding. inhibition, % at 9 µM. actives 0.078% (n = 340,000). AID 504423, 2011;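 active = highest replicate inhibition at or above 60% at 9 µM, even if other replicates fall short; inactive = all replicates below 60% inhibition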;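 also: 0% = neutral control wells and 100% = 4 µM acridine orange control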
LANA-H2A inh = blockers of LANA interaction with H2A/H2B – biochemical, FP readout, HTS, primary screen | cell-free LANA-H2A/H2B peptide, fluorescence polarization | inhibition, % (no concentration beside the values) | actives 0.6% (n = 320,000) | AID 2629, 2010; in the data active = inhibition mostly above about 10%, no sharp cut-off; inactive = mostly below about 6.7%
Keap1-Nrf2 PPI = Keap1-Nrf2 protein-protein interaction inhibitors, primary screen, biochemical, fluorescence polarization, single point; Kelch-like ECH-associated protein 1 (Homo sapiens), Q14145; Keap1 Kelch-Nrf2 peptide fluorescence polarization, 1536-well; inhibition, % at 9.4 µM; actives 0.15% (n = 340,000); AID 504523, 2011; in the data active = inhibition above about 12%;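 also: human Keap1 Kelch domain with fluorescein labeled Nrf2 9mer peptide probe; 0% = neutral control wells and 100% = peptide positive control; higher means more block of Keap1 binding to Nrf2 peptide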
Target sequence (Q14145 whole entry, looked up, the tested form may be a part): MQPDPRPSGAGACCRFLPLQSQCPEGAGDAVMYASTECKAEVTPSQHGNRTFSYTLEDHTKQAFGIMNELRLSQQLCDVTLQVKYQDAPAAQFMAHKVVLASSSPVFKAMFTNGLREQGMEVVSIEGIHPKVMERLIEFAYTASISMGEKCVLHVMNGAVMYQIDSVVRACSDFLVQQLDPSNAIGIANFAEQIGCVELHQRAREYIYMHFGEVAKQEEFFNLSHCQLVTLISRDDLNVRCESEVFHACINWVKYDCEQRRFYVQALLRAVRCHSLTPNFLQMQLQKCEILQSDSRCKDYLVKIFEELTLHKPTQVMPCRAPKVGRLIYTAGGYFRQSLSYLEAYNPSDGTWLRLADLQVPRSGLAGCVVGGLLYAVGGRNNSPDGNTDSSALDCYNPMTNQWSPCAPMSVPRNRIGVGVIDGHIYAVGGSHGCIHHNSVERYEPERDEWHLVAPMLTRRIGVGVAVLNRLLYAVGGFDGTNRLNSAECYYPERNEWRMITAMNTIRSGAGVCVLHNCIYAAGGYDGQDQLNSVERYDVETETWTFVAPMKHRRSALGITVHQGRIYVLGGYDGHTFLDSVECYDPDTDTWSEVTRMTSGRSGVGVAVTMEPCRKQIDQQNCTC
cardiac RTF act = cardiac RTF calcium sensitivity activators, primary screen, biochemical, IANBD-TnC fluorescence, EC20 calcium. Troponin I, cardiac muscle (Homo sapiens) + Troponin T, cardiac muscle (Homo sapiens) + …. IANBD-labeled TnC RTF fluorescence at EC20 calcium; 0% EC20 calcium, 100% full calcium. activation, % at 7.2 µM. actives 0.24% (n = 340,000). AID 493008, 2010;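 active = activation above the mean over all tested compounds plus 3 SD, cut at about 30% in these data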;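 also: rise in fluorescence read as greater calcium sensitivity of cardiac thin filaments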
Starred values were filed as active, the others as inactive; nt = no result shown; + = active, no number. An excerpt weighted towards active compounds, which were near 0.98% of everything screened.

SMILES | RTF Ca sens inh | LANA DNA inh | LANA-H2A inh | Keap1-Nrf2 PPI | cardiac RTF act
O=S(=O)(C=C(c1ccccc1)c1ccccc1)c1ccccc1 | 2 | 1 | 15* | 2 | -4
CC(C)(C)OC(=O)N1CCC(C(=O)Nc2ccc(C(=O)NC3CC3)cc2)CC1 | -1 | 1 | nt | 2 | -1
CS(=O)(=O)c1ccc(C(=O)CN2C(=O)NC3(CCCc4ccccc43)C2=O)cc1 (stereo not given) | -9 | 6 | 17* | 2 | 2
COc1cc(C2C(C#N)=C(N)OC3=C2C(=O)CC(C)(C)C3)c([N+](=O)[O-])cc1OC (stereo not given) | -14 | 8 | 3 | 3 | 13
CCCCCCCCNCCS(=O)(=O)NCc1ccccc1 | -3 | -2 | nt | 0 | 4
Cc1nc(SCC(=O)N2CCNC2=O)c2ccccc2n1 | 3 | 4 | 21* | 2 | 0
CCc1ccc(N=C2NC(=O)/C(=C/c3cc(OC)c(OC)c(OC)c3)S2)cc1 | 1 | -2 | -1 | 2 | -2
Cc1nc2ccccc2c2c1C(=O)NC2=O | nt | nt | 27* | nt | nt
CC(=O)Nc1cccc(Cl)c1C(=O)O | -5 | -1 | 0 | 3 | 1
O=C(CN1C(=O)C2C3C=CC(C3)C2C1=O)NCc1ccc2c(c1)OCO2 (stereo not given) | 5 | 0 | 19* | -4 | 7
O=[N+]([O-])c1ccc(N/N=C/c2ccc[nH]2)cc1 | -7 | -2 | + | -7 | -13
COC(=O)c1ccc(-c2noc(CN(C)Cc3ccncc3C)n2)cc1 | -2 | -1 | -1 | -3 | -2
Cc1cc(C)cc(NC(=O)COC(=O)c2ccc3c(c2)OCCO3)c1 | -4 | 0 | 12* | -3 | -6
CCOc1ccccc1Nc1cc(C)nc2ccc(C)cc12 | -2 | 0 | 4 | -3 | -2
Cc1ccc2nc3c(cc(C(=O)NCC4CCCO4)c(=N)n3CCCOC(C)C)c(=O)n2c1 (stereo not given) | -9 | 2 | 18* | 0 | 0
CN(CCOC(=O)/C=C/c1ccccc1)C(C)(C)C | -1 | 0 | 1 | 0 | -4
CCN(C[C@H]1N[C@@](Cc2ccccc2)(C(=O)OC)[C@H]2C(=O)N(Cc3ccccc3)C(=O)[C@@H]12)C(=O)COc1ccccc1 | 0 | 3 | + | -4 | -1
Fc1ccc(COc2ccc(C(=S)N3CCCC3)cc2)cc1 | -5 | 0 | 22* | 0 | -1
c1ccc(SCCc2ccncc2)cc1 | 1 | -1 | 3 | -1 | -2
COc1ccc(C(=S)N2CCOCC2)cc1OC(=O)c1cc(OC)c(OC)c(OC)c1 | -4 | 1 | 4 | -7 | -2
CCOc1ccc(NC(=O)CN(C)C(=O)c2nc3nc(C)cc(C)n3n2)cc1OCC | 3 | 0 | 35* | 0 | 2
Cc1ccc(OCCNC(=O)CCc2nc3sc4c(c3c(=O)[nH]2)CCCC4)cc1 | -4 | 0 | 35* | 2 | 6
CCc1ccc(N2CC(C(=O)N/N=C/c3ccccc3)CC2=O)cc1 (stereo not given) | -6 | -9 | 3 | 2 | -2
O=Nc1c(O)ccc2cc(S(=O)(=O)O)ccc12 | -4 | 5 | nt | 5 | -1
O=C(CCN=C1NS(=O)(=O)c2ccccc21)N1CCc2ccccc2C1 | 8 | 1 | -3 | 0 | 3
SMILES | RTF Ca sens inh | LANA DNA inh | LANA-H2A inh | Keap1-Nrf2 PPI | cardiac RTF act
O=S(=O)(c1ccc2[nH]c3c(c2c1)CCCC3)N1CCCCC1 | -13 | 1 | 18* | 2 | -2
O=C(CC12CC3CC(CC(Br)(C3)C1)C2)NC1CCCC1 | 11 | 2 | 12* | -4 | 2
CCc1ccc(N(CC(=O)NC2CCCCC2)C(=O)CNC(=O)c2ccco2)cc1 | 1 | 3 | -9 | -1 | -4
CN(C)c1ccc(/C=C2\CCC/C(=C\c3ccccc3)C2=O)cc1 | -87 | 1 | 3 | 3 | 84*
COc1ccc(CNC(=O)C(C#N)c2nc3ccccc3nc2N2CCCC2)cc1 (stereo not given) | -405 | 18 | 0 | 5 | 51*
O=C(O)c1ccc(CSc2nc3ccccc3c(=O)n2-c2ccccc2)cc1 | -10 | 28 | 1 | 30* | 4
COc1ccc(NC(=O)c2cc(OC)c(OC)c(OC)c2)cc1S(=O)(=O)N1CCCCC1 | 5 | -1 | 2 | -3 | 0
CC(/C=C\C=C\c1ccccc1)=N\NC(=O)c1cncc(Br)c1 | -8 | 0 | 77* | -4 | 0
CCc1ccc(-c2nc(CS(=O)CC(=O)O)c(C)o2)cc1 (stereo not given) | -5 | -1 | 1 | -6 | 0
CCN(CC)S(=O)(=O)c1ccc(N2CC(C(=O)NCCc3ccc(Cl)cc3)CC2=O)cc1 (stereo not given) | -5 | 0 | + | -4 | 0
O=C(O)CCNS(=O)(=O)c1ccc2c(c1)OCCCO2 | -2 | -1 | 13* | 6 | -2
Cc1c(OCC(=O)NCC2CCC(C(=O)O)CC2)ccc2c(-c3ccccc3)cc(=O)oc12 (stereo not given) | 5 | 2 | 1 | -1 | -1
CN1C2CCC1/C(=C\c1ccc(F)cc1)C(=O)/C2=C/c1ccc(F)cc1 | 11 | -1 | -1 | 1 | -3
NC(=O)c1c(NC(=O)c2c(F)cccc2F)sc2c1CCN(Cc1ccccc1)C2 | -7 | 9 | -5 | -20 | 0
Cn1cc(C(=O)C(=O)N2CCCCC2)c2ccccc21 | 5 | -2 | nt | -2 | -1
COc1ccc(NC2CCCN(C(=O)c3c(C)noc3C)C2)cc1 (stereo not given) | 4 | 0 | 3 | -3 | -2
Cc1sc2ncnc(-n3cnc4ccccc43)c2c1C | -6 | 1 | 83* | -3 | -2
CCCS(=O)(=O)c1ncc(Cl)c(C(=O)Nc2ccc(S(=O)(=O)Nc3ncccn3)cc2)n1 | -3 | 0 | 1 | 42* | 3
C=CCN1C=CC(=C/C=C(/C#N)C(=O)OCC)C=C1 | -130 | -58 | -49 | -213 | 123*
COc1ccc(CNC(=O)C2CCCN(c3nc4ccccc4o3)C2)c(OC)c1 (stereo not given) | -3 | 0 | -2 | -3 | 6
CN1C(=O)C(O)(CC(=O)c2ccccc2O)c2cc(Br)ccc21 (stereo not given) | -12 | -1 | 47* | -2 | 8
Cc1nc2cc(N3CCOCC3)c(NC(=O)C3CC3)cc2c(=O)n1Cc1ccccc1 | 6 | 0 | 56* | -1 | 2
